The values that follow come from PubChem BioAssay (EPA / NIEHS).

Calls of active or inactive are those of the source. The calls were made as follows: active = hit-call score of the fitted dose curve at least 0.9, where 1 is the maximum; inactive = score below 0.9.

Read-out in this test: adenosine kinase (ADK) gene, ADK (gene 132)
The test can be described thus: LTEA_HepaRG_ADK: Life Technologies and Expression Analysis (LTEA) Assay for adenosine kinase (ADK) gene using HepaRG (AID 2283471). The following applies: mRNA level, 48 h; actives raise or lower the signal. Here is the method:
LTEA_HepaRG is a cell based, multiplexed-readout assay that uses HepaRG, a human liver cell line, with measurements taken at 48 hours after chemical dosing on a 96-well plate.LTEA_HepaRG_ADK is one of 102 assay component(s) measured in the LTEA HepaRG cell culture assay. It is a marker of Steatosis.Data from the assay component LTEA_HepaRG_ADK was analyzed into 1 endpoint. This assay endpoint, LTEA_HepaRG_ADK, was analyzed with bidirectional fitting relative to DMSO as the negative control and baseline of activity. Using a type of inducible reporter, measures of mRNA induction for gain or loss-of-signal activity can be used to understand regulation of transcription factor activity. To generalize the intended target to other relatable targets, this assay endpoint is annotated to the kinase intended target family, where the subfamily is steatosis.
A total of 1060 chemcials from the ToxCast library were tested in eight-point concentration-response experiments. Cell culture and cytotoxicity assays were conducted at Thermo Fisher Scientific's Custom Services facility (Madison, WI). A single lot of human HepaRG cells (Thermo Fisher Scientific, Frederick, MD) was used for the cell culture experiments. 96-well format collagen type I coated plates of human HepaRG cells were prepared using established methods. Briefly, cryopreserved HepaRG cells were thawed, plated at a density of approximately 100,000 cells/well in HepaRG Thaw, Plate, and General Purpose media (HPRG770, Thermo Fisher Scientific), and incubated for 48 hours. 0.5% DMSO was selected as vehicle control to balance the requisite need of DMSO in HepaRG cultures to maintain differentiation (for example, baseline metabolism, proportions of hepatocytes vs. cholangiocytes), while enabling further hepatic receptor pathway activation (for example, PXR and CAR) in response to chemical exposure. 48 hours after plating, the culture medium was replaced with HepaRG Serum-Free Incudtion Media. Cells were exposed to each test chemical in duplicate and maintained in CO2 incubators for another 48 hours. Chemical plates were thawed to room temperature and 200x concentrations of treatment groups were prepared. 8-point conentration-reponse curves were made with the highest exposure at 100 uM, followed by half-log dilutions, all in 0.5% DMSO. Each test plate contained variouse controls, induction positive controls (1mM phenobarbital), cytotoxicity positive controls ([…] aflatoxin B1), vehicle controls (0.5% DMSO), and total lysis controls (0.5% DMSO). Cell morphology images were taken using an Essen IncuCyte FLR automated microscope, with six 96-well plates imaged in about 24 minutes. Images were captured and exported and JPEG files. Spent culture media was transfered to black-well plates for the LDH assay, and remaining media was sorted at -80 C for later use. Cells were treated with RLT buffer and frozen until shipped for gene expression analysis. Total RNA was isolated from the cell suspension in 75 uL of Buffer RLT (Qiagen, Germantown, MD 20874) by Quintiles/Expression Analysis (Durham, NC) using a custom isolation procedure. Total RNA from each plate well was transferred to a preamplification plate. Fluidigm's 96.96 Dynamic ArrayTM (Fluidigm, Amsterdam, the Netherlands) technology was used for gene expression analyses by quantitative reverse transcription polymerase chain reaction (qRT-PCR, performed by Quintiles/Expression Analysis, Durham, NC)89. Standard TaqManTM Assays (Applied Biosystems/ThermoFisher Scientific, Foster City, CA) were used to assess the expression of 93 genes selected based on their selectivity and sensitivity to important hepatic receptors known to be modulated by environmental chemicals; importance in human hepatocyte functionality; and hepatotoxicity. […]
`CCC(=O)C(CC(C)N(C)C)(c1ccccc1)c1ccccc1` (stereo unspecified): the outcome was inactive.

Consider `O=C(O)C(F)(F)C(F)(F)C(F)(F)C(F)(F)C(F)(F)C(F)(F)C(F)(F)C(F)(F)C(F)(F)C(F)(F)F`, for which the call was inactive.

Take `CC12CC1(C)C(=O)N(c1cc(Cl)cc(Cl)c1)C2=O` (stereo unspecified): the call was inactive.

In the case of `Cc1ccccc1N`, the result was inactive.

As for `O=C(O)C(Cl)(Cl)Cl`, the result was inactive.

Turning to `CC(C)(OO)c1ccccc1`, the outcome was inactive.

Usually AC50 stands for the concentration giving half of the maximal activity seen. Consider `O=[N+]([O-])c1ccc(O)c([N+](=O)[O-])c1`, for which the AC50 was 13.3 µM (active).

Turning to `CCOP(=S)(OCC)Oc1nc(Cl)c(Cl)cc1Cl`, the call was inactive.

As to `CC(C)(c1ccccc1)c1ccc(O)c(C(C)(C)c2ccccc2)c1`, the molecule was called inactive.

`CCOP(=S)(OCC)SCSP(=S)(OCC)OCC`: the half-maximal activity concentration (AC50) is 0.106 µM (active).

Take `O=C(Nc1ccc2[nH]ccc2c1)c1cc2cc(F)ccc2n1Cc1cccc(F)c1`: the call was inactive.

Consider `ClC1(Cl)C2(Cl)C3(Cl)C4(Cl)C(Cl)(Cl)C5(Cl)C3(Cl)C1(Cl)C5(Cl)C24Cl` (stereo unspecified), for which the outcome was inactive.

Take `NC(=O)O`: the result was inactive.

With `CC(C)(C)CC(C)(C)c1ccc(O)cc1`, the outcome was inactive.

Turning to `ClCC(Cl)CCl`, the outcome was inactive.

With `O=C1C2(Cl)C3(Cl)C4(Cl)C(Cl)(Cl)C5(Cl)C3(Cl)C1(Cl)C5(Cl)C24Cl` (stereo unspecified), the molecule was called inactive.

`CN(C)N=O`: the result was inactive.

As to `CCN1CCC2(CC1)COc1cc3c(cc12)N(C(=O)c1ccc(-c2ccc(-c4nnc(C)o4)cc2C)cc1)CC3`, the AC50 is 21.3 µM (active).

In the case of `CCCCCCCCc1ccc(O)cc1`, the result was inactive.

`O=C(O)C(F)(F)C(F)(F)C(F)(F)C(F)(F)C(F)(F)C(F)(F)F`: the outcome was inactive.

Take `Oc1cccc2cccnc12`: the call was inactive.

`C=CC(=O)OCCCCCC(C)C`: the molecule was called inactive.

As for `C=C(C)C(=O)[O][Sn]([CH2]CCC)([CH2]CCC)[CH2]CCC`, the outcome was inactive.

`CC(C)(C)c1cc(O)ccc1O`: the molecule was called inactive.

As for `C[C@@H]1C[C@@H]([C@H](O)CC2CC(=O)NC(=O)C2)C(=O)[C@@H](C)C1`, the AC50 was 81.2 µM (active).

For the molecule `C[C@]12CCC(=O)C[C@@H]1CC[C@@H]1[C@@H]2CC[C@]2(C)[C@@H](O)CC[C@@H]12`, the call was inactive.

Consider `Cn1sc(Cl)cc1=O`, for which the outcome was inactive.

`O=c1[nH]c(=O)[nH]c(=O)[nH]1`: the call was inactive.

`CCC(C)(C)c1ccc(O)c(C(C)(C)CC)c1`: the outcome was inactive.

For `CC(=O)[O][Hg][c]1ccccc1`, the AC50 is 31.5 µM (active).

As to `COc1cc(-c2ccc(N)c(OC)c2)ccc1N`, the call was inactive.
